Screens: PubChem BioAssay, Center for Chemical Genomics, University of Michigan
The entries come from a sample that favours hits as a whole.
Dicer inh: inhibitors of Dicer pre-microRNA processing, primary screen, biochemical, cat-ELCCA, chemiluminescence; Endoribonuclease Dicer (Homo sapiens), Q9UPY3; actives 6% (n = 47,000); cat-ELCCA pre-miR-21 Dicer processing; active compounds read high; AID 1347074, 2019; z-score at 25 µM; in the data active = z-score above about 3, passing the limit was not always enough;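 also: higher signal means more uncleaved substrate so more Dicer inhibition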
Target sequence (Q9UPY3 whole entry, looked up): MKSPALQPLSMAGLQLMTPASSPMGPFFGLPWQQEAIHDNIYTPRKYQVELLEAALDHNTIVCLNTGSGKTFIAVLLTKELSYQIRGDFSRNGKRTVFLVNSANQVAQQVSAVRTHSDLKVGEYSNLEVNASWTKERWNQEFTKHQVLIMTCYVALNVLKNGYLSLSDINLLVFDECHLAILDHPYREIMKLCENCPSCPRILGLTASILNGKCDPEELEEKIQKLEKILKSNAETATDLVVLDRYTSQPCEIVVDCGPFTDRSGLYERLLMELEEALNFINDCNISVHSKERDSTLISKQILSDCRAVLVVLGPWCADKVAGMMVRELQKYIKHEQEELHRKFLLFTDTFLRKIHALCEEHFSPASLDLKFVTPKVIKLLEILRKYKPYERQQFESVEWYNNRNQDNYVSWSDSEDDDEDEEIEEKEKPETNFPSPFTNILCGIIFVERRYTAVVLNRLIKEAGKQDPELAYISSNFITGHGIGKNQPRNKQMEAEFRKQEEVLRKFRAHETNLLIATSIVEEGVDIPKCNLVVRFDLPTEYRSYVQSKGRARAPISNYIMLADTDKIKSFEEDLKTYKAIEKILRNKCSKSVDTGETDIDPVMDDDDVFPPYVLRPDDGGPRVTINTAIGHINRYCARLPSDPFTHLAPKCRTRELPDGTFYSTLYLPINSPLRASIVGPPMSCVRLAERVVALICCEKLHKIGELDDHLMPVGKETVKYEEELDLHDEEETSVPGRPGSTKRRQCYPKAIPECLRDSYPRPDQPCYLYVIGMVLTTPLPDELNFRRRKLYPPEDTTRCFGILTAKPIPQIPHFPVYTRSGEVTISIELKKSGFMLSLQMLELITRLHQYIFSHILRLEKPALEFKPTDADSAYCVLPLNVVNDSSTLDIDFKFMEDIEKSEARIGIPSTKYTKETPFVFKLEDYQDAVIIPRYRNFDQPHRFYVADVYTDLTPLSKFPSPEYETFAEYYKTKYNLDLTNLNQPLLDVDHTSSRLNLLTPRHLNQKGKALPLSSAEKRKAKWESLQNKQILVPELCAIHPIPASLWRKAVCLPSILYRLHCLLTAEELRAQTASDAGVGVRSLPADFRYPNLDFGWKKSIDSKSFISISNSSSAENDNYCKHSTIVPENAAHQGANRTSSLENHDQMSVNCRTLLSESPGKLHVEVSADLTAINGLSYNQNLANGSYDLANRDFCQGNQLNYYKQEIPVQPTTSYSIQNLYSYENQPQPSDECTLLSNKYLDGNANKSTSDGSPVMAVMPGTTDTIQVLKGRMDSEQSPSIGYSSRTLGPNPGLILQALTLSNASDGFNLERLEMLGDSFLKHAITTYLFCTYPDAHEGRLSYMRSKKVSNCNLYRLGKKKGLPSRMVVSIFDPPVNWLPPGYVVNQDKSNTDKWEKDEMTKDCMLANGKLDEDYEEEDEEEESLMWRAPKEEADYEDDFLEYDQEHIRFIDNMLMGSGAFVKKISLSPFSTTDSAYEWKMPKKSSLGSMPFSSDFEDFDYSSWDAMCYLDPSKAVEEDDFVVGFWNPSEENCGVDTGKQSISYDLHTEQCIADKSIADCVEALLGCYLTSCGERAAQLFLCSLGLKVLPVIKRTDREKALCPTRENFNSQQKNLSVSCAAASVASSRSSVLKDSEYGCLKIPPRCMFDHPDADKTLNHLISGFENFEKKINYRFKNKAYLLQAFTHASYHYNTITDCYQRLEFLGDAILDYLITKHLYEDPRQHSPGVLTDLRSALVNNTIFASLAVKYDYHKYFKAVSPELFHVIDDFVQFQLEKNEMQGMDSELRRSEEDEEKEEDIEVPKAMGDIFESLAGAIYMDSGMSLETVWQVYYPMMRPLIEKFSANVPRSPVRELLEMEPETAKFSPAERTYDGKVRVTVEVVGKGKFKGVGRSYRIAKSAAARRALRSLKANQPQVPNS
Each line names hits and unclear results; the compound was inactive in the other large screens.

COc1ccc(C2SCCN2S(=O)(=O)c2cccc(C)c2)cc1OC (stereo not drawn)	none
CCCCSC1=C(C#N)C(=O)NC(c2ccccc2O)S1 (stereo not drawn)	none
CCOC(=O)CSc1nc(-c2cccs2)cn1-c1ccc(C)cc1	none
C=CCOCCN1Cc2ccccc2C1	none
Cc1cc(C)cc(NC(=O)Nc2ccc3ccccc3n2)c1	none
Cc1cc2ncc(-c3ccnc(SCc4c(Cl)cccc4Cl)n3)c(C)n2n1	Dicer inh 24
CC(C)(O)C#Cc1ccc(/C=N/Nc2ccc(I)cc2)cc1	none
O=C(Nc1ncc(Cc2ccc(F)cc2)s1)c1ccc(Br)cc1	Dicer inh 4.1
CCOc1ccc(N2CC(c3nc4ccccc4n3CC)CC2=O)cc1 (stereo not drawn)	none
CC1=CCC2C(=O)N(c3ccc(C(=O)O)cc3)C(=O)C2C1 (stereo not drawn)	none
O=C(c1ccc2c(c1)CCO2)N1CCN(C(=O)c2ccc3c(c2)CCO3)CC1	none
c1cncc(C2=NN3C(C2)c2ccccc2OC3c2cccs2)c1 (stereo not drawn)	none
c1ccc2oc(NC3=NCN(Cc4ccc5c(c4)OCO5)CN3)nc2c1	none
CCOC(=O)C1=C(C)NC(=O)CC1c1cc(OC)c(OC)cc1Br (stereo not drawn)	none
CN(C)Cc1c(O)ccc2ccccc12	Dicer inh 5.3
ONC=Nc1ccccc1Sc1nc2cc(Cl)ccc2s1	Dicer inh 3.06
COc1nccnc1NS(=O)(=O)c1ccc(NC(=O)c2ccc(Br)cc2)cc1	none
Cc1ccc(NC(=O)OC(C)C)cc1Cl	none
CCOC(=O)CC(=O)CSc1nc(C)c2cc(OCC)ccc2n1	none
Cc1ccc(CNc2ccc3c(c2)nc(C)n3C)cc1	none
COc1ccc(S(=O)(=O)N2CCSC2c2ccccc2OC)cc1 (stereo not drawn)	none
NNC(=O)c1ccc(Oc2cc(Cl)cc(Cl)c2)o1	none
CCOc1ccc(C2C3=C(CC(C)(C)CC3=O)Nc3nc(-c4ccc(OC)cc4)nn32)cc1 (stereo not drawn)	none
Fc1ccc(Cc2cnc(Nc3ccc(F)cc3)s2)cc1	none
Cn1c2c(c(=O)n(C)c1=O)CN(Cc1c(F)cccc1Cl)CN2	none
C=CCSc1nnnn1-c1ccc(OC(=O)C=C(C)C)cc1	none
O=C(CSc1nc2ccccc2nc1N1CCCC1)Nc1ccc(Cl)cc1	none
CC1=C(C(=O)OCc2ccccc2)C(c2ccc(OCc3ccccc3)cc2)n2ncnc2N1 (stereo not drawn)	Dicer inh 3.1
CCc1c(C)nc(Nc2nc(C)c3cc(C)ccc3n2)[nH]c1=O	none
COc1ccc(C2Oc3ccccc3C3CC(c4cc(OC)ccc4O)=NN32)c(OC)c1 (stereo not drawn)	none
CSc1sc(C(=O)O)c2c1C(=O)CC(C)(C)C2	none
CN(C)Cc1ccc(O)c(CN(C)C)n1	none
CCOC(=O)C1=C(N)Oc2c(C)cc(Cl)cc2C1C(C#N)C(=O)OCC (stereo not drawn)	none
O=C(c1cc2n(n1)C(C(F)(F)F)CC(c1ccc(Cl)cc1)N2)N1CCCCC1 (stereo not drawn)	none
COC(=O)c1sc(N2C(=O)C(=O)/C(=C(/O)c3ccc(Cl)cc3)C2c2ccc(OC)cc2)nc1C (stereo not drawn)	none
O=C(Nc1nccs1)C1COc2ccccc2O1 (stereo not drawn)	none
COC(=O)c1sc(N2C(=O)c3oc4cc(C)c(C)cc4c(=O)c3C2c2ccc(F)cc2)nc1C (stereo not drawn)	none
CS(=O)(=O)c1ccc2nc(NC(=O)CCCC(=O)O)sc2c1	none
COC(=O)Cc1c(-c2ccccc2)c2cc(Br)ccc2[nH]c1=O	Dicer inh 3.9
Cn1c(=O)c(-c2ccccc2)c(O)c2ccccc21	none
CSc1nc2ccccc2c(=O)n1CCc1ccccc1	none
CCOC(=O)CSc1nc(N2CCOCC2)c2c(c1C#N)CC(C)(C)OC2	none
FC(F)(F)c1nnc(Nc2cccnc2)s1	none
COc1cccc(CN(C)C)c1O	none
O=C1CC(c2ccccc2Cl)Cc2c1cnn2-c1nc2ccccc2[nH]1 (stereo not drawn)	none
COc1ccccc1N1CCN(C2CCN(Cc3ccccn3)CC2)CC1	none
O=[N+]([O-])c1ccccc1O[C@@H]1O[C@H](CO)[C@H](O)[C@H](O)[C@H]1O	none
CC(C)c1ccc(C2/C(=C(\O)c3ccc(Cl)cc3)C(=O)C(=O)N2CCCN2CCOCC2)cc1 (stereo not drawn)	none
CC(CO)(CO)NC(=S)Nc1ccc(F)cc1	Dicer inh 5.8
O=C(c1cc2n(n1)C(C(F)(F)F)CC(c1ccco1)N2)N1CCN(c2ccccn2)CC1 (stereo not drawn)	none
O=S(=O)(NCCc1ccccn1)c1ccc(-c2ccccn2)s1	none
CCCCc1c(C)nc2ccccc2c1SCCC(=O)O	Dicer inh 3.7
COC(=O)c1ccc(C2C(C(=O)c3cc4ccccc4o3)=C(O)C(=O)N2CCN(C)C)cc1 (stereo not drawn)	none
COc1cccc(C2C3=C(CC(c4ccccc4)CC3=O)Nc3ccccc3N2C(=O)C2CC2)c1 (stereo not drawn)	Dicer inh 3.7
Cn1nccc1NC(=S)Nc1ccc(Cl)cc1	Dicer inh 4
O=C1CN(C(=O)c2ccco2)c2ccccc2N1	none
Cc1ccc(-c2cnc(NCc3cc(Br)ccc3F)n2C)cc1	none
CC1=C(C(=O)OCc2ccccc2)C(c2ccccc2)NC(=O)N1C (stereo not drawn)	none
ONC=Nc1ccccc1Sc1nc2c(Cl)cc(Cl)cc2s1	none
CCOC(=O)C1=C(C)NC(=O)NC1c1ccc(N(C)C)cc1 (stereo not drawn)	none
CCNc1nc(NCC)nc(Oc2ccc(OCC)nn2)n1	none
Cc1onc(-c2c(Cl)cccc2Cl)c1NC(=O)O/N=C/c1cccc([N+](=O)[O-])c1	none
CCn1ncc(CNC(=O)CCSc2nc(-c3ccco3)cc(C(F)(F)F)n2)c1C	none
COc1ccc(CNc2nn[nH]n2)cc1OC	none
CN(C)CCCN1C(=O)C(=O)/C(=C(\O)c2ccccc2)C12C(=O)N(C)c1ccccc12 (stereo not drawn)	none
COC(=O)c1cc(Cl)cc(Cl)c1-c1c(Cl)cc(Cl)cc1C(=O)OC	none
Cn1c(-c2ccccc2)cnc1NCc1ccc(Br)cc1	none
CN(C)CC#Cc1cncc(C(=O)NNC(=O)Nc2ccc(Cl)cc2)c1	none
O=C(COC(=O)c1ccc(C(O)c2ccccc2)cc1)c1ccccc1 (stereo not drawn)	Dicer inh 3.98
CCOc1ccc(C2C3=C(CC(C)(C)CC3=O)Nc3cc4c(cc32)OCO4)cc1 (stereo not drawn)	none
O=C(c1cc2n(n1)C(C(F)(F)F)CC(c1ccc(Br)cc1)N2)N1CCOCC1 (stereo not drawn)	Dicer inh 5
CSc1nsc(SCC(=O)NCc2ccco2)n1	none
O=C(Nc1ccc(-n2ccc(C(F)(F)F)n2)cc1)c1cccs1	none
O=C1CC(SCc2ccc(Cl)cc2)C(=O)N1c1ccccc1 (stereo not drawn)	none
O=c1ccc2c(-c3ccccc3)c3ccc(O)cc3oc-2c1	Dicer inh 3.1
Cc1cccc(Nc2nc(-c3c(C)nc4ccccn34)cs2)c1	Dicer inh 4.62
O=C(NC(=S)Nc1ccccc1Cl)c1ccc(F)cc1F	Dicer inh 10
Cc1ccc(-n2nc(C)c3c(C(F)(F)F)cc(-c4ccco4)nc32)cc1	none
c1ccc2c(c1)nc1n2CN(CCCN2CCOCC2)CN1	none
CN(C)C=Nc1ccc(Oc2cncc(Cl)c2)nc1	none
Nc1ncnc2c1ncn2CCN1CCOCC1	none
CC1=C(C(=O)Nc2ccc(F)cc2)C(c2cccs2)C2=C(CC(C)(C)CC2=O)N1 (stereo not drawn)	none
COc1cc(C(c2c(C)[nH][nH]c2=O)c2c(C)[nH][nH]c2=O)ccc1OC(C)C	none
